Consider four molecules from PubChem BioAssay (EPA / NIEHS).

Results filed as inconclusive are left out. Active and inactive are the calls of the source. Rule for the calls, unless noted: active = hit-call score of the fitted dose curve at least 0.9, where 1 is the maximum; inactive = score below 0.9.

Experiment [1] concerns the target Hepatocyte nuclear factor 3-beta (Homo sapiens) (UniProt Q9Y261). Kind of experiment: ATG_FoxA2_CIS: Attagene CIS-FACTORIAL HepG2 Assay for human Forkhead box A2 (FOXA2) (AID 2282942). The settings on record: HepG2 cis-reporter transcription factor activity, 24 h; actives raise or lower the signal. The procedure, abridged:
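Endogenous transcription factor activity was read in HepG2 cells carrying transiently transfected cis-promoter reporter units. After 24 h dosing, reporter mRNA was quantified by RT-PCR and capillary electrophoresis, and values fitted bidirectionally versus DMSO.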

Experiment [2] deals with Heat shock factor protein 1 (Homo sapiens) (UniProt Q00613). Kind of experiment: ATG_HSE_CIS: Attagene CIS-FACTORIAL HepG2 Assay for human Heat Shock Transcription Factor 1 (HSE) (AID 2282953). The settings on record: HepG2 HSE cis-reporter, Attagene RNA transcription; actives raise or lower the signal. The method in brief:
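HepG2 cells transfected with cis-promoter reporter units sensing endogenous transcription factor activity; reporter mRNA quantified 24 h post-dose by RT-PCR and capillary electrophoresis of 6-FAM-labelled products. Bidirectional fitting against DMSO.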

Experiment [3] is described as follows: ATG_RORE_CIS: Attagene CIS-FACTORIAL HepG2 Assay for human RAR-related Orphan Receptor Element (RORE) (AID 2282959). The settings on record: HepG2 Attagene cis-factorial RORE reporter, mRNA; actives raise or lower the signal. The procedure, abridged:
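Cells were HepG2 carrying transfected cis-regulated reporter constructs, dosed for 24 hours. Total RNA was reverse-transcribed and reporter cDNA amplified, fluorescently labeled and sized by capillary electrophoresis. Activity was fitted bidirectionally relative to DMSO.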

A short description of experiment [4]: ATG_Sox_CIS: Attagene CIS-FACTORIAL HepG2 Assay for human SRY-box transcription factor (SOX) (AID 2282960). The settings on record: HepG2 Attagene cis-factorial SOX reporter, mRNA; actives raise or lower the signal. The method in brief: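 Transient MRTU transfection of HepG2; 24 h compound incubation; TriZol RNA, oligo(dT) RT, PCR, 6-FAM primer extension, HpaI cut, CE. Bidirectional fit, DMSO = baseline.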

Experiment [5] has as its target Transcription factor Sp1 (Homo sapiens) (UniProt P08047). Kind of experiment: ATG_Sp1_CIS: Attagene CIS-FACTORIAL HepG2 Assay for human Specificity Protein 1 (Sp1) (AID 2282961). The settings on record: HepG2 Sp1 cis-reporter transcription, actives raise or lower the signal. The procedure, abridged:
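Endogenous Sp1 activity was gauged in human liver HepG2 cells bearing transfected reporter units under a cis-regulating promoter. After 24 h dosing, reporter mRNA was quantified by RT-PCR with capillary electrophoresis, and activity fitted bidirectionally versus DMSO.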

Experiment [6] is described as follows: ATG_SREBP_CIS: Attagene CIS-FACTORIAL HepG2 Assay for human Sterol Regulatory Element Binding (SREBP) (AID 2282962). The settings on record: HepG2 Attagene cis-factorial SREBP reporter, mRNA; actives raise or lower the signal. The method in brief: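 In this cis-format assay, HepG2 liver cells express reporters controlled by promoter elements responsive to native transcription factors. Exposure lasts 24 h; reporter mRNA fluorescence from capillary electrophoresis gives the signal, fitted bidirectionally against DMSO.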

Experiment [7] has as its target Signal transducer and activator of transcription 3 (Homo sapiens) (UniProt P40763). Kind of experiment: ATG_STAT3_CIS: Attagene CIS-FACTORIAL HepG2 Assay for human Signal Transducer and Activator of Transcription 3 (STAT3) (AID 2282963). The settings on record: HepG2, Attagene cis-factorial STAT3 reporter transcription; actives raise or lower the signal. The method in brief:
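Readout: fluorescent reporter mRNA fragments resolved by capillary electrophoresis. Setup: HepG2 transfected with MRTUs reporting endogenous transcription-factor activity, dosed 24 h. Gain or loss of signal fitted bidirectionally against DMSO control.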

Experiment [8] is described as follows: ATG_TA_CIS: Attagene CIS-FACTORIAL HepG2 Assay for human TA Basal Promoter (AID 2282964). To be noted: HepG2 Attagene CIS-factorial TA basal promoter reporter; actives raise or lower the signal. The procedure, abridged:
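HepG2 cells transiently transfected with multiple reporter units under cis promoter elements, reporting endogenous transcription factor activity; this endpoint tracks the TA basal promoter as background control. Reporter mRNA after 24 h dosing measured by RT-PCR/capillary electrophoresis; bidirectional fits versus DMSO.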

The nature of experiment [9]: ATG_TCF_b_cat_CIS: Attagene CIS-FACTORIAL HepG2 Assay for human T-Cell-Factor with beta-catenin (TCF/b-cat) (AID 2282965). To be noted: HepG2 TCF/beta-catenin cis-reporter transcription, actives raise or lower the signal. The method in brief:
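HepG2 cells transiently transfected with cis-promoter-driven multiplexed reporter units; reporter mRNA measured 24 h after dosing by RT-PCR, FAM labelling, HpaI digestion and capillary electrophoresis. Bidirectional fitting relative to DMSO baseline.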

Experiment [10] in a line: ATG_TAL_CIS: Attagene CIS-FACTORIAL HepG2 Assay for human TAL Basal Promoter (AID 2282966).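 Note: background control endpoint measuring basal TAL promoter reporter mRNA not a specific factor.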 To be noted: HepG2 Attagene cis-factorial TAL promoter reporter; actives raise or lower the signal. The method in brief:
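Human hepatoma HepG2 cells, transfected with promoter-regulated reporter units, were treated 24 h. Reporter transcript levels, measured through RT-PCR and capillary electrophoresis, were fitted for gain or loss relative to DMSO.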

Experiment [11] can be described thus: ATG_VDRE_CIS: Attagene CIS-FACTORIAL HepG2 Assay for human Vitamin D Receptor Element (VDRE) (AID 2282968). To be noted: HepG2 VDRE cis-reporter transcription, actives raise or lower the signal. The procedure, abridged:
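Transient MRTU transfection of HepG2, 24 h compound exposure. Readout: reporter transcripts via RT-PCR and capillary electrophoresis, fluorescence. Bidirectional fit vs DMSO.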

The target in experiment [12] is Transcriptional activator Myb (Homo sapiens) (UniProt P10242). In words: ATG_Myb_CIS: Attagene CIS-FACTORIAL HepG2 Assay for human Myeloblastosis (Myb) Proto-Oncogene Transcription Factor (AID 2282986). To be noted: HepG2 Attagene CIS-FACTORIAL Myb reporter transcription; actives raise or lower the signal. The procedure, abridged: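 Steps: transfect HepG2 with cis-regulated reporter units; dose with chemical for 24 h; isolate RNA, reverse-transcribe, PCR-amplify and FAM-label reporter sequences; digest with HpaI; resolve by capillary electrophoresis. Activity fitted in both directions relative to DMSO.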

Experiment [13] addresses Nuclear respiratory factor 1 (Homo sapiens) (UniProt Q16656). In words: ATG_NRF1_CIS: Attagene CIS-FACTORIAL HepG2 Assay for human Nuclear Respiratory Factor 1 (NRF1) Orphan Gene (AID 2282987). The settings on record: HepG2 NRF1 cis-element reporter, Attagene multiplex; actives raise or lower the signal. The method in brief:
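Fluorescence intensity of labelled reporter cDNA fragments, resolved by capillary electrophoresis, served as readout for NRF1 cis-element activity. Transiently transfected HepG2 cells were dosed for 24 hours; activity in either direction was fitted against DMSO negative control.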

A short description of experiment [14]: ATG_NFI_CIS: Attagene CIS-FACTORIAL HepG2 Assay for human Nuclear Factor I (NFI) (AID 2282989). The settings on record: HepG2 cis-regulatory reporter, NFI response element transcription; actives raise or lower the signal. The procedure, abridged:
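Endogenous TF activity in HepG2 cells transiently transfected with cis-element-driven multiplexed reporter units, read 24 h after dosing. Reporter mRNA quantified by RT-PCR, 6-FAM labelling, HpaI digestion and capillary electrophoresis; bidirectional fit versus DMSO.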

Experiment [15] addresses Myc proto-oncogene protein (Homo sapiens) (UniProt P01106). Kind of experiment: ATG_Myc_CIS: Attagene CIS-FACTORIAL HepG2 Assay for human Myelocytomatosis (Myc) Proto-Oncogene Transcription Factor (AID 2282990). To be noted: HepG2, Attagene cis-reporter transcription factor activity; actives raise or lower the signal. The method in brief:
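Transiently transfected HepG2 cells bearing cis-promoter reporter units for endogenous transcription factors; 24 h exposure. Reporter mRNA measured by RT-PCR, 6-FAM primer extension, HpaI cut and capillary electrophoresis; bidirectional fit relative to DMSO.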

The nature of experiment [16]: ATG_NRF2_ARE_CIS: Attagene CIS-FACTORIAL HepG2 Assay for human Nuclear Factor Erythroid 2 Related Factor 2 (NFR2) response to Antioxidant Response Elements (ARE) (AID 2282992). To be noted: HepG2 Attagene ARE/NRF2 reporter, transcription factor activity; actives raise or lower the signal. The procedure, abridged: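 Using transiently transfected HepG2 cells exposed for 24 h, reporter mRNA levels were determined by RT-PCR with fluorescent primer extension and capillary electrophoresis, analysed for gain or loss of signal against DMSO.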

The nature of experiment [17]: ATG_Oct_MLP_CIS: Attagene CIS-FACTORIAL HepG2 Assay for human Octamer-Binding Transcription Factor (Oct) (AID 2282993). The settings on record: HepG2 Attagene cis-factorial Oct reporter, mRNA; actives raise or lower the signal. The procedure, abridged: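 HepG2 cells transiently transfected with cis-element-driven reporter transcription units (endogenous TF activity); 24 h compound exposure. Reporter mRNA quantified by RT-PCR, 6-FAM labelling, HpaI digestion and capillary electrophoresis; bidirectional fit versus DMSO baseline.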

In experiment [18] the target is Cellular tumor antigen p53 (Homo sapiens) (UniProt P04637). In words: ATG_p53_CIS: Attagene CIS-FACTORIAL HepG2 Assay for human p53 Transcription Factor (AID 2282994). The settings on record: HepG2 p53 cis-element reporter, Attagene mRNA; actives raise or lower the signal. The procedure, abridged:
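In HepG2 cells, reporter transcription units under cis-regulatory promoters were transiently introduced. Following 24 h treatment, RNA was processed to labelled, digested cDNA fragments read by capillary electrophoresis; fitting was bidirectional versus DMSO.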

In experiment [19] the target is Nuclear receptor subfamily 1 group I member 2 (Homo sapiens) (UniProt O75469). In words: ATG_PXR_TRANS: Attagene TRANS-FACTORIAL HepG2 Assay for human Pregnane X Receptor (PXR) (AID 2283008; active = hit-call score of the fitted dose curve at least 0.9, where 1 is the maximum). The procedure, abridged: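 Multiplexed TRANS reporter panel in HepG2; this component tracks PXR-Gal4-driven reporter mRNA after 24 h dosing, measured by RT-PCR with capillary electrophoresis fluorescence, fitted against DMSO.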

A short description of experiment [20]: ATG_XTT_Cytotoxicity: Cytotoxicity Assessment in the Attagene TRANS-FACTORIAL HepG2 Assay (AID 2283584; active = hit-call score of the fitted dose curve at least 0.9, where 1 is the maximum). The method in brief: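 24 h chemical exposure of reporter-transfected HepG2; XTT signal loss vs DMSO indicates cytotoxicity.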

The term AC50 denotes the midpoint of the concentration-response curve, whichever way the signal moves.

Signal transducer and activator of transcription 3 (Homo sapiens), sequence (P40763 whole entry, looked up, the tested form may be a part): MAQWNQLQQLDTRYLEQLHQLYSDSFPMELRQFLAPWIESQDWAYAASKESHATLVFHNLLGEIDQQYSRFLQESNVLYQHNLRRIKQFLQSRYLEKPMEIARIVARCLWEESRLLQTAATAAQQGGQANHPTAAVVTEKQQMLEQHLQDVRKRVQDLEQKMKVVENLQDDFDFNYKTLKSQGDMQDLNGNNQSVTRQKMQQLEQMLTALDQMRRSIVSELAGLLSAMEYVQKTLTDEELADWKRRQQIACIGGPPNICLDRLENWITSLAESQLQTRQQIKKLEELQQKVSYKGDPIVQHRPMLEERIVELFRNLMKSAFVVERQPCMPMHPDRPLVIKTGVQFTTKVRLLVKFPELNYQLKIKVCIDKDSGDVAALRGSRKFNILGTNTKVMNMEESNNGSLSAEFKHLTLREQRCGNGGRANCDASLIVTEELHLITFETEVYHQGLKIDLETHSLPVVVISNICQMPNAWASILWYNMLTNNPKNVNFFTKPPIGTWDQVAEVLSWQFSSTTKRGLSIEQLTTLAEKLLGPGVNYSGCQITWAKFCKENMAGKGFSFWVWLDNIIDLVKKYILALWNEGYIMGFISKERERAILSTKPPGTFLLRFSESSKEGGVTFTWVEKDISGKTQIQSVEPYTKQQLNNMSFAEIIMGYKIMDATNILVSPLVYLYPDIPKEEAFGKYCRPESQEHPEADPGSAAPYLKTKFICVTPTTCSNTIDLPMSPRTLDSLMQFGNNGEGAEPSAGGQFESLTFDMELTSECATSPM
Nuclear receptor subfamily 1 group I member 2 (Homo sapiens), sequence (O75469 whole entry, looked up, the tested form may be a part): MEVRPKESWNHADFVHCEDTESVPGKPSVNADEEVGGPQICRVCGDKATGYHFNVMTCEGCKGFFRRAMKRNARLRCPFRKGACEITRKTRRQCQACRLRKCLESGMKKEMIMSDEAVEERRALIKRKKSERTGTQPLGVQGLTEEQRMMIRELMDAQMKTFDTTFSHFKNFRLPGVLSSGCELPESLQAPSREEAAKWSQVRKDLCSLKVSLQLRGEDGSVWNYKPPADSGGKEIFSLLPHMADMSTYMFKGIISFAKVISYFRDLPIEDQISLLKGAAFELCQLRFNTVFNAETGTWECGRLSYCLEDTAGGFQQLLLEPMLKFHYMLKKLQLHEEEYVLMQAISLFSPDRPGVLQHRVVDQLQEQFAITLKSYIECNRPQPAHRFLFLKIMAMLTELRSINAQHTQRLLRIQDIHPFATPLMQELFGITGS
Nuclear respiratory factor 1 (Homo sapiens), sequence (Q16656 whole entry, looked up, the tested form may be a part): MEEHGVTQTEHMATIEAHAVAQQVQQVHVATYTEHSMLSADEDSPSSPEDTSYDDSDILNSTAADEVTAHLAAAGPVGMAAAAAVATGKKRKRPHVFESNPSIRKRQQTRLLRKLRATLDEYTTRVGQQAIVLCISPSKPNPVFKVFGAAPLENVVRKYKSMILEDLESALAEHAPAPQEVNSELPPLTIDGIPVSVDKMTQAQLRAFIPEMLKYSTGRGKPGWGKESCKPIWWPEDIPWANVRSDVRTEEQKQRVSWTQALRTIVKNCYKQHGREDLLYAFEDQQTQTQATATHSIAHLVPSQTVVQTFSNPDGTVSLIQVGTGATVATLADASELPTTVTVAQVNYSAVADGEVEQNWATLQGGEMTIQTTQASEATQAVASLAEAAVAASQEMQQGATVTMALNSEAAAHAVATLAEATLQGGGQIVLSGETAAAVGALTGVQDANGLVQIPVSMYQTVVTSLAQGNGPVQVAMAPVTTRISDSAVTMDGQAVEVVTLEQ
Myc proto-oncogene protein (Homo sapiens), sequence (P01106 whole entry, looked up): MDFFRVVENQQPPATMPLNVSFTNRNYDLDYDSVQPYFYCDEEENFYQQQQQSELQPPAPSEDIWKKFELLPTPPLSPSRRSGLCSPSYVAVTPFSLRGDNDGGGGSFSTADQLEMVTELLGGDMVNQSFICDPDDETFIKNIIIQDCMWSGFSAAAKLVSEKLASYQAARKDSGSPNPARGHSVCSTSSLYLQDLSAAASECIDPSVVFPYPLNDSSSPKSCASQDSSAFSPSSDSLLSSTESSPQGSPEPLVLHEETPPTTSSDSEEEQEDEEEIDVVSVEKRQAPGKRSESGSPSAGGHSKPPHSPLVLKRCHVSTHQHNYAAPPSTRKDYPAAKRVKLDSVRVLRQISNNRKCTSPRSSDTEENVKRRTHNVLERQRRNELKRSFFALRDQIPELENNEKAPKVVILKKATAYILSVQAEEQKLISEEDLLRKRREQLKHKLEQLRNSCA
Transcriptional activator Myb (Homo sapiens), sequence (P10242 whole entry, looked up): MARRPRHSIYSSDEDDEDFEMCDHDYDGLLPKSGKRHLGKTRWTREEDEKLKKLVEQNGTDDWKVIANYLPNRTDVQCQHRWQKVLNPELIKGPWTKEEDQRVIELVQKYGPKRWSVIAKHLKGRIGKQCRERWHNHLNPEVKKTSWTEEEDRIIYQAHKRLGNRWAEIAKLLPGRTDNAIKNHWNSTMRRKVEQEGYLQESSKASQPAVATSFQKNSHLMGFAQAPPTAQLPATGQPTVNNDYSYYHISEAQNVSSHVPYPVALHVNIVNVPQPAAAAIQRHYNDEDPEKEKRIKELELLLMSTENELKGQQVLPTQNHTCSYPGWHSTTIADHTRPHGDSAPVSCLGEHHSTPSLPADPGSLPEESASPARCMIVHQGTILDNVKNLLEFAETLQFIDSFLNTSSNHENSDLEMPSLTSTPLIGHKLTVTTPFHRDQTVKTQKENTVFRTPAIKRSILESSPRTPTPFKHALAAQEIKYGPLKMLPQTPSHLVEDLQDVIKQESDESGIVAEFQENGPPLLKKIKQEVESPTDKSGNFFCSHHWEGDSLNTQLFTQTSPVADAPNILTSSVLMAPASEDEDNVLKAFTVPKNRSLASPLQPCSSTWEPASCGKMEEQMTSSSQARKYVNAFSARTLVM
Heat shock factor protein 1 (Homo sapiens), sequence (Q00613 whole entry, looked up): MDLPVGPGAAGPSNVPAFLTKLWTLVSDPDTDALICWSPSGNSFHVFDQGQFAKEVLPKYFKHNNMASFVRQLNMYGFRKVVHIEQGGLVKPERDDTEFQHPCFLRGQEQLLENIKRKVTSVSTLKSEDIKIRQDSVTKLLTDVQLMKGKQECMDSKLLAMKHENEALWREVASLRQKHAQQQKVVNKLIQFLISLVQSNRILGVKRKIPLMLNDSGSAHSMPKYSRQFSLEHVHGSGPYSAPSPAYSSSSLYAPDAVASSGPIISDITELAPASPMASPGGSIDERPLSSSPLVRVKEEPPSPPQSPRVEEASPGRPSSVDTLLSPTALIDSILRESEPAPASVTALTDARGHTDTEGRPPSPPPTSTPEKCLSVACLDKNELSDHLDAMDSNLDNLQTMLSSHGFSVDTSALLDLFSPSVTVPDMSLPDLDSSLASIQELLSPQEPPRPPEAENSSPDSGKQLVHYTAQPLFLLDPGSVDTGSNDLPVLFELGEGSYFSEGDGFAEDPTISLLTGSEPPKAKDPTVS
Cellular tumor antigen p53 (Homo sapiens), sequence (P04637 whole entry, looked up, the tested form may be a part): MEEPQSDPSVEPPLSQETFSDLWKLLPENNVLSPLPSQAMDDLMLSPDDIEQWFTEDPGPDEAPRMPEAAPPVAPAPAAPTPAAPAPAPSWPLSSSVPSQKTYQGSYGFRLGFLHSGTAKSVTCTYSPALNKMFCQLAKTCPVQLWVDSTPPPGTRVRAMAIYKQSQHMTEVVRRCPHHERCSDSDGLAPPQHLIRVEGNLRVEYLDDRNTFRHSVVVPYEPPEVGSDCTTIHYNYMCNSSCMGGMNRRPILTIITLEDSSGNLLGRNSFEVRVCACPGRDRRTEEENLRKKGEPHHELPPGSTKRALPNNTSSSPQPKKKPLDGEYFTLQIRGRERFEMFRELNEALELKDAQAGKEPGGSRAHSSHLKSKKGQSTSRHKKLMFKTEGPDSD
Hepatocyte nuclear factor 3-beta (Homo sapiens), sequence (Q9Y261 whole entry, looked up): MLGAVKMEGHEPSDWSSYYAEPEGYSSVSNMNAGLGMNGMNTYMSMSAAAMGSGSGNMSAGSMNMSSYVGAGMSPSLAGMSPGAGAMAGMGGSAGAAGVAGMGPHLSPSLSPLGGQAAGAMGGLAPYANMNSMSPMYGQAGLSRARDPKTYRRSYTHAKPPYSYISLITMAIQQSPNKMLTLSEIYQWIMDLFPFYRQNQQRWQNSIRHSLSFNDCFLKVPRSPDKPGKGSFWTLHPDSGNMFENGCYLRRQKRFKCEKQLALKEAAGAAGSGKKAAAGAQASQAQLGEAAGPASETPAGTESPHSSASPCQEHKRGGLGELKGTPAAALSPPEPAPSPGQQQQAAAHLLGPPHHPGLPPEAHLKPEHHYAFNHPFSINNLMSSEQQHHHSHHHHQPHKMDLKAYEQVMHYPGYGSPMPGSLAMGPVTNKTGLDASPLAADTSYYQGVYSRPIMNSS
Transcription factor Sp1 (Homo sapiens), sequence (P08047 whole entry, looked up): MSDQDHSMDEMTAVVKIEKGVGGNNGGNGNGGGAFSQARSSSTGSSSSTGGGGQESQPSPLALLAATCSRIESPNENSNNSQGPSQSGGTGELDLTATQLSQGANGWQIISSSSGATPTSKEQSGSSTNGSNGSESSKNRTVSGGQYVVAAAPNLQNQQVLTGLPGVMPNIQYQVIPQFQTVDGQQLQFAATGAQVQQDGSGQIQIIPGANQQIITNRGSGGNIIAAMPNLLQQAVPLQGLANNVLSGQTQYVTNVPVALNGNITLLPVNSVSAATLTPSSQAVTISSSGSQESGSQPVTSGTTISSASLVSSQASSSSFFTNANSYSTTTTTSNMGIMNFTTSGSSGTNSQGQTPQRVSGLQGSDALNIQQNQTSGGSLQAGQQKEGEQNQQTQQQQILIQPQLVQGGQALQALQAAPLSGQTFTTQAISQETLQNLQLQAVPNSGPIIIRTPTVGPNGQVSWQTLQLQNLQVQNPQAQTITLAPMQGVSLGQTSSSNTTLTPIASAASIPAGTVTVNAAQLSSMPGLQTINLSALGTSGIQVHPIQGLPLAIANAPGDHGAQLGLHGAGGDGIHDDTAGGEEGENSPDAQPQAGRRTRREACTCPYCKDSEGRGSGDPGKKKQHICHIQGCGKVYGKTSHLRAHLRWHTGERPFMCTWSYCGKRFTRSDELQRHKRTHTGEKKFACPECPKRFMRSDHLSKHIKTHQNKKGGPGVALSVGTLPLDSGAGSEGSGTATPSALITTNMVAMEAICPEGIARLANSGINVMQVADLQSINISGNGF

With `Cc1cc(C)c(S(=O)(=O)O)cc1N=Nc1cc(S(=O)(=O)O)c2ccccc2c1O`, the molecule was classed as inactive in [1], in [2], in experiment [3], in [4], in experiment [5] and in experiment [6]. The molecule was classed as inactive in [7], in experiment [8], in experiment [9], in [10], in experiment [11] and in [12]. In addition, the outcome in experiment [13], in experiment [14], in experiment [15], in [17], in [18] and in experiment [19] was inactive. In addition, the result in experiment [20] was inactive. Besides, in experiment [16], the AC50 was 72.2 µM (active).
As for `O=C(O)c1cc(Cl)cc(Cl)c1O`, the molecule was called inactive in experiment [1], in experiment [2], in experiment [3], in experiment [4], in [5] and in experiment [6]. Further, the molecule was called inactive in experiment [7], in experiment [8], in experiment [9], in experiment [10], in experiment [11] and in experiment [12]. The call in experiment [13], in experiment [14], in [15], in experiment [16], in experiment [17] and in [18] was inactive. In addition, the result in experiment [19] and in experiment [20] was inactive.
`COc1ccccc1OCC(O)CO` (configuration not stated): the call in experiment [1], in experiment [3], in experiment [4], in experiment [5], in experiment [6] and in [7] was inactive. Further, the molecule was classed as inactive in experiment [8], in experiment [9], in experiment [10], in experiment [11], in experiment [12] and in experiment [13]. Further, the molecule was classed as inactive in [14], in [15], in experiment [16], in experiment [17], in experiment [18] and in [19]. Besides, the result in experiment [20] was inactive.
As for `CCCN[C@H]1CCc2nc(N)sc2C1`, the molecule was called inactive in [1], in [2], in experiment [3], in [4], in experiment [5] and in experiment [6]. Besides, the result in experiment [7], in experiment [8], in [9], in [10], in [11] and in experiment [12] was inactive. Moreover, the molecule was classed as inactive in [13], in experiment [14], in [15], in experiment [16], in experiment [17] and in experiment [18].
